For the experiment, the system named is Vero E6 infected with SARS-CoV-2. The experiment can be described thus: inhibition of SARS-CoV-2 cytopathic effect; higher = more antiviral protection, active = above 15. The note with it: 8.33 nM; 48 h.
Regarding `O=C1NC(=O)C(c2ccccc2)(c2ccccc2)N1` [phenytoin], the “inhibition of SARS-CoV-2 cytopathic effect” value (shortened to “inhibition”) was 0.49% (inactive). As for `CC(=O)Nc1ncc([N+](=O)[O-])s1` [nithiamide], the figure is -2.01% (inactive); as for `C[C@H](N)Cc1cccc(O)c1` [gepefrine], 1.71% (inactive); as for `Fc1ccc(C(c2ccc(F)cc2)N2CCN(C/C=C/c3ccccc3)CC2)cc1` [flunarizine], -0.01% (inactive).

Turning to `O=c1cc(-c2ccc(O)cc2)oc2cc(O)cc(O)c12` [apigenin], the “inhibition” value was -3.34% (inactive). The same measure for `CCCCCCCCCCCCCCCCCC(=O)OCC(O)CO` (stereo not given) [monostearin]: 0.27% (inactive). Consider `C[C@]12CC[C@H]3[C@@H](CC[C@]4(O)C[C@@H](O)CC[C@]34C=O)[C@@]1(O)CC[C@@H]2C1=CC(=O)OC1` [K-strophanthidin], for which the “inhibition” value is 0.18% (inactive). The same measure for `Nc1nc2c(ccc3ccccc32)s1`: -0.18% (inactive). The same measure for `CCCCOc1ccc(OCCCN2CCOCC2)cc1` [pramoxine]: -1.02% (inactive); for `CC1CC(OC(=O)C(O)c2ccccc2)CC(C)(C)C1` (stereo not given) [cyclandelate]: 0.54% (inactive); for `Cc1c[nH]c2ncnc(N3CCC(CN)(C(=O)Nc4cccc(OC(=O)N(C)C)c4)CC3)c12`: -1.69% (inactive). As for `CCCCCCCCNC(=O)/C(C#N)=C/c1cn(CCCN(C)C)c2ccccc12` [dynole-34-2], the “inhibition” value was 2.28% (inactive). As for `C=C1/C(=C\C=C2/CCC[C@]3(C)[C@@H]([C@H](C)OCCC(C)(C)O)CC[C@@H]23)C[C@@H](O)C[C@@H]1O` [maxacalcitol], the figure is 0.65% (inactive). The same measure for `COc1ccc(-c2oc3cc(OC)ccc3c2C(=O)c2ccc(C#N)cc2)cc1`: -2.08% (inactive); for `CC1(C)CCC2=C(O1)c1ccccc1C(=O)C2=O` [beta-lapachone]: 0.37% (inactive). As for `CCCCCCCCCCCCCCCCO` [1-hexadecanol], the figure is 0.36% (inactive); as for `CC(=O)OC[C@H]1O[C@@](COC(C)=O)(O[C@H]2O[C@H](COC(C)=O)[C@@H](OC(C)=O)[C@H](OC(C)=O)[C@H]2OC(C)=O)[C@@H](OC(C)=O)[C@@H]1OC(C)=O` [sucrose-octaacetate], 1.07% (inactive). Regarding `CCC(=O)OCN1C(=O)C=CC1=O`, the “inhibition” value is 0.83% (inactive). Turning to `N=C(N)NC(=O)c1cnccn1` [pyrazinoylguanidine], the “inhibition” value is -6.78% (inactive). As for `C[C@@H](O)[C@H]1C(=O)N2C(C(=O)O)=C(SCCNC=N)C[C@H]12` [imipenem], the figure is 10% (inactive); as for `COc1ccc(-n2c(SCCCN3C(=O)c4cccc5cccc(c45)C3=O)nnc2-c2ccncc2)cc1`, 2.51% (inactive); as for `Cc1nn(C)c2c1C(c1ccc(C(F)(F)F)cc1)C(C#N)=C(N)O2` (stereo not given), -1.78% (inactive).

Take `COc1cc(NC(=O)Nc2cccc(CNC(=O)O[C@H]3CCOC3)c2)ccc1-c1cnco1` [merimepodib]: the “inhibition” value was 0.11% (inactive). The same measure for `O=C(CC12CC3CC(CC(C3)C1)C2)Nc1cccc2nc(NCCNCCO)ccc12`: 8.07% (inactive); for `N[C@@H](CSS(=O)(=O)O)C(=O)O` [S-sulfo-L-cysteine]: 1.82% (inactive). As for `CN1CCN(C(=O)O[C@H]2c3nccnc3C(=O)N2c2ccc(Cl)cn2)CC1`, the figure is 1.71% (inactive). The same measure for `Cc1cc2ncc(C(=O)NCC(C)(C)NCC(=O)N3CCC[C@H]3C#N)cn2n1` [anagliptin]: -0.56% (inactive); for `Cn1cc([S+](C)[O-])c(=O)c2ccc(F)cc21` (stereo not given) [flosequinan]: -0.91% (inactive); for `O=C(Cn1ccnc1[N+](=O)[O-])NCCO` [etanidazole]: 0.33% (inactive). With `C=CC[N+]1([C@H]2C[C@H]3[C@@H]4CC[C@H]5C[C@H](O)[C@@H](N6CCOCC6)C[C@]5(C)[C@H]4CC[C@]3(C)[C@H]2OC(C)=O)CCCC1`, the “inhibition” value was -0.87% (inactive). As to `CCC1=C[C@@H]2CN3CCc4c([nH]c5ccccc45)[C@@](C(=O)OC)(C2)[C@@H]13` [catharanthine], the “inhibition” value is 0.35% (inactive). For `Cc1c(Cl)c(C)[n+]([O-])c(Cl)c1-c1noc(-c2cc(O)c(O)c([N+](=O)[O-])c2)n1` [opicapone], the “inhibition” value was 1.95% (inactive). For `CC1(C)C(=O)NC2=C1C(=O)C(=O)c1ccccc12`, the “inhibition” value is -0.49% (inactive). Take `CC(NCCc1ccc(O)cc1)C(O)c1ccc(O)cc1` (stereo not given) [ritodrine]: the “inhibition” value was -0.09% (inactive). The same measure for `N=C(N)SCCc1ccc(OCc2ccc([N+](=O)[O-])cc2)cc1`: -1.12% (inactive); for `COc1ccc2c(c1)C(=O)N(CCc1ccc(S(=O)(=O)NC(=O)NC3CCCCC3)cc1)C(=O)C2(C)C` [gliquidone]: 2.65% (inactive); for `CSc1ccccc1OCC(O)CNC(C)C` (stereo not given) [tiprenolol]: 2.58% (inactive). The same measure for `C[C@H]1[C@H](C)CC[C@]2(C(=O)O)CC[C@]3(C)C(=CC[C@@H]4[C@@]5(C)C[C@@H](O)[C@H](O)[C@@](C)(CO)[C@@H]5CC[C@]43C)[C@H]12` [asiatic-acid]: -0.62% (inactive); for `C=C[C@@]1(C)CC(=O)[C@]2(O)[C@@]3(C)[C@@H](O)CCC(C)(C)[C@@H]3[C@H](OC(=O)CCN(C)C)[C@H](OC(C)=O)[C@@]2(C)O1` [colforsin-daproate]: -2.13% (inactive). Take `Cc1cc(NC(=O)NCCN2CCC(O)(Cc3ccccc3)CC2)c2ccccc2n1` [palosuran]: the “inhibition” value is 0.24% (inactive).

Values taken from the supplement of paper PMC13380429.
